GAA glycogen: alters human alpha-glucosidase cleavage of glycogen; P10253; recombinant GAA, glycogen substrate, Amplex Red glucose oxidase fluorescence; Potency, µM (series often up to 76.4 µM), most hits filed as inhibitors; actives 0.38% (n = 300,000);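 further: the screen sought inhibitors and activators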
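Recombinant enzyme (4 nM final) with compounds titrated up to 77 uM and bovine liver glycogen (30 ug) in citrate pH 5.0, 0.01% Tween-20, 37 C 40 min. Released glucose detected by Amplex Red/glucose oxidase (Ex 573/Em 610); AC50 from Hill fits.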
GAA spleen mod: inhibits or activates alpha-glucosidase in human spleen homogenate. human spleen homogenate, 4-MU-alpha-glucoside fluorescence. Potency, µM (doses to about 79.9 µM), usual class: inhibitors. actives 0.006% (n = 240,000). AID 2112
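Enzyme source: human spleen homogenate, 1 ug/well. Buffer 50 mM citric acid/K phosphate pH 5.0, 0.01% Tween-20. 4-MU-alpha-glucoside 1 mM; 37 C x 40 min; NaOH/glycine stop; fluorescence.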
aGal spleen mod: inhibitors or activators of human alpha-galactosidase in spleen homogenate. P06280. human spleen homogenate, 4MU-alpha-Gal fluorescence, 40 min. Potency, µM (titrated, usually from 80 µM), actives largely listed as inhibitors. actives 0.008% (n = 240,000). AID 2107
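Human spleen homogenate (1 ug) was the enzyme source, with 4-methylumbelliferyl-alpha-D-galactopyranoside (1 mM final) in pH 5.0 citrate buffer with 0.01% Tween-20. Compounds were titrated; after 40 min at 37C, NaOH/glycine stop, 4-MU fluorescence read; AC50 from Hill fits.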
GAA inh: blocks human lysosomal alpha-glucosidase | Potency, µM (series often up to 76.9 µM), usual class: inhibitors | purified human GAA, 4-MU-alpha-glucoside fluorescence | P10253 | actives 0.005% (n = 200,000)
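AC50 values come from Hill fits of compound titrations (up to 77 uM) against 4 nM human enzyme. Substrate 4-methylumbelliferyl-alpha-D-pyranoside at 400 uM, pH 5.0 citrate buffer, 20 min room temperature; fluorescence Ex 365/Em 440 after alkaline stop.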
GLA inh pH 4.5: alpha-galactosidase A (human) inhibition, pH 4.5 | P06280 | 230,000 tested, under 10 active | activity change, negative = inhibition, % at 105 µM | purified enzyme, 4-MU-alpha-Gal fluorescence, pH 4.5 | AID 1467
Target sequence (P06280 whole entry, looked up): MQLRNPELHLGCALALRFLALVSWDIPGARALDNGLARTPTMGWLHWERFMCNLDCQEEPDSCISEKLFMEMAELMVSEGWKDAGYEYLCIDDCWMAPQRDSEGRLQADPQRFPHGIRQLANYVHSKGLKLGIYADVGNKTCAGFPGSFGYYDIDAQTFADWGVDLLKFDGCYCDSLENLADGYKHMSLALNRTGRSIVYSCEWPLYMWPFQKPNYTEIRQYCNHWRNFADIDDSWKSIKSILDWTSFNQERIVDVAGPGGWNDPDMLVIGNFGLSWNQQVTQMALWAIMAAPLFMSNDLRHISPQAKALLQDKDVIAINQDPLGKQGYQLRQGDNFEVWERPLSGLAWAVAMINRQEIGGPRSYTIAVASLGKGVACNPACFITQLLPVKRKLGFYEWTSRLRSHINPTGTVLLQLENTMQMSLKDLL
N370S GC: N370S glucocerebrosidase modulation, Gaucher chaperone candidate. N370S GC spleen homogenate, 4MU-glucoside fluorescence. actives 0.092% (n = 330,000). Potency, µM (series often up to 59.4 µM), usual class: inhibitors
Hits are given with their value; 0 = inactive; ? = inconclusive; - = no result given; [ ] = dose if it differs, or a comment. Sampled rows, rich in hits. Any-hit rate of the full collection: about 0.43%. The call rests on the fitted dose curve; in most records, active means well fitted curve in the direction sought with a large enough effect; inconclusive means small, poorly fitted or top-dose-only effect, or another doubt; inactive means no such curve, though single readings can be large; an effect the other way counts as inactive or inconclusive.

SMILES	GAA glycogen	GAA spleen mod	aGal spleen mod	GAA inh	GLA inh pH 4.5	N370S GC
COc1ccccc1CNc1ccnc(-c2ccccc2Cl)n1	-	0	0	-	-	?
Clc1ccc(-c2nc3ncccn3c2Nc2ccc3c(c2)OCCO3)cc1	?	0	0	0	0	0
CC1C(=O)NN=C1C(=O)N/N=C\c1ccc(O)cc1O (centres undefined)	0	0	0	0	0	0
COc1ccc(N=Cc2sc(O)c3ccccc23)cc1	20µM	0	0	0	0	0
Cc1ccc(S(=O)(=O)N2CCN(C(=O)N(c3ccccc3)c3ccccc3)CC2)cc1	?	0	0	25.1µM	0	-
CC(=O)c1cc2cc(O)ccc2o1	0	?	?	?	?	?
C=CCNC(=S)NNc1nc(Nc2ccccc2)nc(N2CCCCC2)n1	16µM	0	0	0	0	0
Cc1cccc(Cn2c(C)c(C)c3cc(C(=O)NCCN4CCOCC4)ccc32)c1	0	-	-	-	-	?
COc1ccc(NC(=O)c2cccnc2)cc1	0	-	-	-	-	0
Cc1noc(C)c1S(=O)(=O)N(CC(=O)NC1CCC(C)CC1)c1ccc(C(C)C)cc1 (centres undefined)	-	-	-	-	-	0
Cc1ccc(N(CC(=O)Nc2ccc(Br)c(C)c2)S(=O)(=O)c2c(C)[nH]c(=O)[nH]c2=O)cc1	0	-	-	-	-	11µM
Nc1[nH]ncc1C(=O)Nc1cccc(C(F)(F)F)c1	11.1µM	0	0	?	0	0
Oc1ccc(/C=N/Nc2nccnc2Cl)c(O)c1	11µM	0	0	0	0	?
COc1cccc(C2CC(=O)Nc3c2c(=O)[nH]c2nc4ccccc4n32)c1 (centres undefined)	40µM	-	-	-	-	-
Oc1ccc(N2CCN(C(c3cccs3)c3nnnn3CCc3ccccc3)CC2)cc1 (centres undefined)	28µM	0	0	0	0	?
CCn1cc(S(=O)(=O)c2ccccc2)c(=O)c2cc(F)c(N3CCCC3)cc21	0	-	-	-	-	-
COc1ccc(OC)c(S(=O)(=O)Nc2ccc(O)c3ccccc23)c1	14.1µM	0	0	0	0	0
CC(=O)Oc1ccc2c(C)cc(=O)oc2c1	0	?	?	?	?	?
Oc1ccc(-c2nc3ncccn3c2Nc2ccc3c(c2)OCCO3)cc1	25µM	0	0	0	0	-
CN(C)c1ccc(-c2nc3ccccn3c2Nc2ccc3c(c2)OCCO3)cc1	18µM	-	-	-	-	-
COc1ccc(OC)c(NC(=O)CC(=O)Nc2ccc3nc4n(c(=O)c3c2)CCCCC4)c1	0	-	-	-	-	-
COCCNc1nc(-c2ccccc2Cl)nc2ccccc12	-	0	0	-	-	7.9µM
CC(NC(=O)c1cccs1)C(c1cccs1)N1CCN(Cc2ccccc2)CC1 (centres undefined)	0	0	0	0	0	0
Cc1nc(-c2ccccc2)c(-c2ccncc2)o1	-	0	0	-	-	0
CC(Nc1nc(-c2ccccc2)nc2ccccc12)c1ccccc1 (centres undefined)	0	0	0	0	0	5.01µM
SMILES	GAA glycogen	GAA spleen mod	aGal spleen mod	GAA inh	GLA inh pH 4.5	N370S GC
CCC(C)n1c(=N)c(S(=O)(=O)c2ccccc2)cc2c(=O)n3ccccc3nc21 (centres undefined)	0	-	-	-	-	-
Cc1cccc(NNC(=O)C2CCC2)c1	7.9µM	0	0	-	0	0
COc1cccc(CNc2ncc(Br)cc2Br)c1O	25µM	0	0	0	0	0
Cc1ccc(-c2nnc3c4ccccc4c(C)nn23)cc1NC(=O)CN1CCOCC1	0	0	0	0	0	0
Nc1ccccc1C(=O)Nc1cccc(C(=O)O)c1	0	0	0	0	0	0
CC1(C)OC(=O)C(=NNc2ccc(O)cc2)C(=O)O1	11µM	0	0	0	0	0
CCCCc1cc(=O)oc2cc(OC(C)C(=O)NCCN3CCOCC3)c(Cl)cc12 (centres undefined)	-	-	-	-	-	20µM
O=C(OCCNc1nc(-c2ccccc2)nc2ccccc12)c1cccnc1	0	0	0	?	0	7.1µM
Cc1cc(C(F)(F)F)nn1CC(=O)NNC(=S)Nc1ccc(F)cc1	39.8µM	0	0	0	0	-
Cc1c(C)n(Cc2ccc(F)cc2)c2ccc(C(=O)NCCN3CCOCC3)cc12	0	-	-	-	-	14µM
CCNc1ccc(C(=O)O)cc1N	?	0	0	0	0	0
COC(=O)NC(CC(C)=O)c1ccc(Cl)cc1 (centres undefined)	-	0[17.4 µM]	0[17.5 µM]	-	-	0[12.8 µM]
O=S(=O)(Nc1ccccc1O)c1ccc(Cl)nc1	20µM	0	0	-	0	0
CCc1ccc(OCc2n[nH]c(=S)n2C(C)CCCC(C)C)cc1 (centres undefined)	?	0	0	0	0	0
Oc1ccc(N2CCN(Cc3nc4ccccc4[nH]3)CC2)cc1	8.9µM	-	-	-	-	0
Cc1nc2ccccn2c1C(=O)NN=C1C2CC3CC(C2)CC1C3	0	0	0	0	0	0
CCOC(=O)CNc1c(-c2ccc(F)cc2)nc2cnccn12	12µM	0	0	0	0	0
O=c1oc2ccccc2c(Nc2ccc(O)cc2)c1[N+](=O)[O-]	3.5µM	0	0	0	0	-
c1ccc(-c2nc3ccccn3c2NCc2ccc3c(c2)OCO3)cc1	25µM	0	0	0	0	?
O=C(NC(=S)N1CCN(c2ccccn2)CC1)c1ccco1	0	0	0	0	0	0
c1ccc(CNc2nc(-c3ccccc3)nc3ccccc23)cc1	0	-	-	-	-	?
Cc1ccc(Nc2ccc(S(=O)(=O)N3CCOCC3)cc2[N+](=O)[O-])c(C)c1	0	0	0	0	0	0
CCN(C(=O)c1coc(=O)c(Br)c1)c1ccc2c(c1)OCO2	17.6µM	0	0	?	0	0
CCCN1CCCc2cc(CN(CCCN3CCOCC3)C(=O)Nc3ccc(OCC)cc3)ccc21	3.5µM	0	0	?	0	?
S=C(Nc1ccc(Oc2ccccc2)cc1)N(CCCN1CCOCC1)Cc1ccccn1	0	0	0	0	0	10µM
Oc1ccc(Br)cc1/C=N/Nc1ncc(-c2ccccc2)cn1	0	0	0	0	0	0
Cc1cc(C)cc(N(CC(=O)O)S(=O)(=O)c2c(C)[nH]c(=O)[nH]c2=O)c1	0	0	0	0	0	0
S=C(NCc1ccco1)N/N=C/c1ccc(Cl)cc1	0	0	0	0	0	0
COc1cccc(N(C(=O)CNC(=O)c2ccco2)C(C(=O)NC2CCCC2)c2ccco2)c1 (centres undefined)	0	-	-	-	-	0
